# Bioassay records (PubChem)
# ST2 inh = blocks human ST2 binding to IL-33 | Q01638 | AlphaLISA ST2-Fc/biotin-IL-33 interaction, 1 h | inhibition, % for hits at 17 µM | 78,000 tested, 2.3% active; in the data active means inhibition above about 30%
# An asterisk follows results filed as active; i = inactive; ! = not active in a repeat. Shown is part of a subset that was picked to be rich in hits.
SMILES,ST2 inh
Cc1ccc(CNS(=O)(=O)NCc2ccccc2)c(F)c1F,i
COc1cc2c(cc1OC)-c1nnc(-c3cc(OC)c(OC)c(OC)c3)n1C(C)(C)C2,i
CCOc1cccc(C(=O)Nc2ccc(I)cc2Cl)c1,i
COc1ccc(-c2nc(N(C)Cc3ccccc3)c3ccccc3n2)cc1OC,i
Cc1ccc(CN2CCC(CN(C)Cc3ccc(C4CCCCO4)s3)CC2)o1 (stereo not drawn),i
COc1ccc(CC2SC(=Nc3ccccc3)NC2=O)cc1 (stereo not drawn),31%*
O=C(CN1C(=O)c2ccccc2C1=O)Nc1ccc(Br)cc1,34%*
Fc1ccc(-c2cc(C(F)(F)F)nc(N3CCOCC3)n2)cc1,i
CC1CC(=O)N(CC(=O)NCc2ccco2)c2ccccc2S1 (stereo not drawn),i
COc1cc(/C=C2\SC(N3CCCCC3)=NC2=O)cc(OC)c1OC,i
O=C1CC(C(=O)Nc2ccccc2Cl)N=C(Nc2nc3ccccc3s2)N1 (stereo not drawn),i
O=C(Nc1ccccc1I)c1cc([N+](=O)[O-])ccc1Cl,i
[O-][n+]1cccc2c(Br)cc(Br)c(O)c21,30%*
Cc1[nH]n(-c2ccccc2)c(=O)c1C=Nc1cc([N+](=O)[O-])cc([N+](=O)[O-])c1,i
COc1ccc(-n2nnnc2SCC(=O)Nc2ccc(F)c(F)c2)cc1,i
Cc1onc(-c2ccccc2)c1C(=O)Nc1cc2cccc([N+](=O)[O-])c2oc1=O,46%*
COc1ccc(C2CC(c3ccc(C(C)C)cc3)n3ncnc3N2)cc1 (stereo not drawn),i
Cc1c(C(C)NCc2cnc(N3CCOCC3)s2)cnn1-c1ccccc1 (stereo not drawn),i
O=[N+]([O-])c1ccc(N2CCN(S(=O)(=O)c3ccccc3)CC2)cc1NCC1CCCO1 (stereo not drawn),i
N#C/C(=C\Nc1ccccc1F)c1nc(-c2cc3cc([N+](=O)[O-])ccc3oc2=O)cs1,i
COc1ccc(S(=O)(=O)Nc2ccc(S(=O)(=O)Nc3cc(OC)ccc3OC)cc2)cc1,49%*
COc1cccc2cc(C(=O)NC(C)=O)c(=Nc3ccccc3F)oc12,33%*
CCn1cnc2cc(NCc3cccc(OC)c3)ccc21,i
COc1ccc(-c2cc(C(=O)Nc3sc4c(c3C#N)CCCC4)no2)cc1OC,i
O=C1NC(=Nc2cccc([N+](=O)[O-])c2)SC1(CO)CO,i
SMILES,ST2 inh
O=C(c1oc(=O)c2ccccc2c1-c1ccccc1)N1CCCCCC1,i
O=C(CN1CCN(Cc2ccccc2F)S1(=O)=O)Nc1ccccc1,i
Cc1ccc(Oc2c(F)c(F)nc(N3CCOCC3)c2F)cc1,i
O=[N+]([O-])c1ccc(CN2C[C@H](O)C[C@H]2c2nc(-c3ccc(C(F)(F)F)cc3)no2)cc1,i
CCCCNC(=O)C1c2cc(OC)c(OC)cc2C(=O)N(C)C1c1ccccc1F (stereo not drawn),i
Cc1c(C)n(CC(O)CN2CCOCC2)c2ccccc12 (stereo not drawn),i
Cc1ccc(N2CSC3=C(C#N)C(c4ccccc4F)CC(=O)N3C2)cc1 (stereo not drawn),i
COc1ccc(/C=C(\C#N)c2nc(-c3ccc(C)cc3)cs2)cc1,60%*
CCC(=O)N1CCN(c2ccc(F)cc2[N+](=O)[O-])CC1,i
Nc1c(Br)cc(O)c2c1C(=O)c1ccccc1C2=O,68%*
CCN1CCc2c(sc(NC(=O)COc3ccccc3)c2C(=O)OC)C1,i
COc1cc(C)ccc1OCCOc1cccc(C)c1,i
CCSCCOC(=O)C1=C(C)NC2=C(C(=O)C(C(=O)OC)C(C)C2)C1c1cccc(F)c1 (stereo not drawn),i
O=C1NC(=Nc2ccccc2)S/C1=C/c1cc(Br)ccc1O,36%*
CN1C[C@@H](NC(=O)c2ccc(-c3ccccc3)cc2)C[C@H]1c1nc(-c2ccc(Cl)cc2)no1,i
O=C(Nc1c(-c2cccs2)nc2ccccn12)C1CCCCC1,i
CC(=O)Nc1ccc(N2C(=O)c3c(C)nc4ccccc4c3C2=O)cc1,i
CS(=O)(=O)CC[C@H](NC(=O)C1=C[C@@H](NC(=O)[C@@H]2C[C@@H](O)CN2)[C@@H](O)[C@H](O)C1)C(N)=O,i
Cc1cc(C)nc(NC(=O)c2ccccc2F)c1,30%*
CCSC1=N/C(=C\c2ccc(C(=O)O)cc2)C(=O)S1,i
CCCCOc1ccc(/C=c2\sc3nc(=O)c(C)nn3c2=O)cc1OC,i
COc1ccccc1C(=O)Oc1ccc2c(c1)C(C)=CC(C)(C)N2,i
COC(=O)[C@@H]1CN(C(=O)c2cccc(F)c2)CCN1C(=O)c1cccnc1,i
N#C/C(=C\c1ccc(O)c(O)c1)C(=O)Nc1ccccc1,i
O=C(C[C@@H]1O[C@H](CNC(=O)NC2CCCCC2)[C@@H](O)[C@H]1O)NCc1ccc(F)cc1,i
O=C(NC1CCC(n2cnnc2)CC1)c1cnc(-c2ccccn2)nc1 (stereo not drawn),i
CN(Cc1ncc[nH]1)C(=O)C1CCCN(C2CCN(c3nc4ccccc4o3)CC2)C1 (stereo not drawn),i
COc1ccc(C=Nc2ccc3oc(-c4ccncc4)nc3c2)cc1Cl,33%*
CC(C)CCNC(=O)c1cc(=O)[nH]c2ccc(S(=O)(=O)N3CCOCC3)cc12,i
